Laboratory results reported in PubChem BioAssay AID504326 (The Scripps Research Institute Molecular Screening Center, 2011).
Out of some 340,000 compounds screened, about 990 (0.29%) were called active. The sample holds actives, similar compounds and a random draw of the others, so the mix is not that of the screen. Unmarked numbers belong to inactive results. Rule as the data show it: active = activation above about 18%; inactive = the rest.

Biological target: Mu-type opioid receptor (Homo sapiens) + Delta-type opioid receptor (Homo sapiens) (UniProt P35372+P41143)
Sequence (P35372 whole entry, looked up): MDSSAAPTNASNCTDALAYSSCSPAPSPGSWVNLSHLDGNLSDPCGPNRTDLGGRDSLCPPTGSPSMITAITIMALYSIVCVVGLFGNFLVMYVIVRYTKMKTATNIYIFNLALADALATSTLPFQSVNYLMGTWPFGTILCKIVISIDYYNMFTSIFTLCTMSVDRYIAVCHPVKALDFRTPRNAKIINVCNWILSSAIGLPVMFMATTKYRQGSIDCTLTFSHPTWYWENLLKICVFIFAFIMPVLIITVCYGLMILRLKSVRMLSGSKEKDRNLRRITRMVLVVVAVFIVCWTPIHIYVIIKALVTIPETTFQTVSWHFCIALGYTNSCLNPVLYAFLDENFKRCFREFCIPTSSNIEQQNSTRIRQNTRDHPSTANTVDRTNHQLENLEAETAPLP
Sequence (P41143 whole entry, looked up): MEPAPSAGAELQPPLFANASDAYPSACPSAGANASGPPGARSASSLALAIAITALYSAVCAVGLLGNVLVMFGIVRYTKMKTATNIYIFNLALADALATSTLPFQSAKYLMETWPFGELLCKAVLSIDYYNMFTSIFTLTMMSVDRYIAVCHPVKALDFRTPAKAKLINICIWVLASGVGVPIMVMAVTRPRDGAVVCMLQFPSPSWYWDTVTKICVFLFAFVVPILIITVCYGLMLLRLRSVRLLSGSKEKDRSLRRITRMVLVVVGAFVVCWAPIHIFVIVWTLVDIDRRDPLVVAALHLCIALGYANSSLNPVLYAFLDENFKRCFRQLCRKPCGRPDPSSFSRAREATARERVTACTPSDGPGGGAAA
Test: inducers of mu-delta opioid receptor heterodimers – cell-based, luminescence, primary screen (AID 504326);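 also: 0% = vehicle-treated cells and 100% = reference agonist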
Conditions: cells, OPRM1-OPRD1 heterodimerization, at 9.3 µM, stronger effect = higher value

In the case of `COC1C(O)C(C)OC(OC2CCC3(C=O)C(CCC4C3CCC3(C)C(C5=CC(=O)OC5)CCC43O)C2)C1O` (stereo not given), the activation is reported as 82.9% (active).
For `C[C@]12CC[C@H](O)C[C@H]1CC[C@@H]1C2CC[C@]2(C)[C@@H](C3=CC(=O)OC3)[C@@H](O)C[C@]12O` (stereo not given in full), the activation was 62.4% (active).
For `CCOC(=O)C1(CCc2ccccc2)CCN(Cc2ccco2)CC1`, the activation was 23.8% (active).
For `CCC1(C)CC(CCNCc2ccc(N(C)C)cc2)(c2ccc(F)cc2)CCO1` (stereo not given), the activation was 125% (active).

In order of rising activation:
1. CC(=O)OC1C2(CC3N4C(=O)C5(CO)SSC4(CC31O)C(=O)N5C)OC(C)C(C)(C)C2=O (stereo not given)  -23.2%
2. CC1(C)C(c2ccccc2)=NC(c2cccnc2)=[N+]1[O-]  -4.09%
3. COc1ccc(C2NCc3ccc4c(c3-n3cccc32)OCO4)cc1OC (stereo not given)  -3.63%
4. CCOP(=O)(OCC)C(NC(=O)NC)C(N)=O (stereo not given)  -3.11%
5. NC(=O)Cn1cc(C(=O)c2ccccc2F)c2ccccc21  -3.05%
6. C[C@]12CCC3C(CC[C@H]4C[C@@H](O)CC[C@]34C)C1C[C@@H](O)[C@H]2O (stereo not given in full)  -2.9%
7. COC(=O)C1=C(c2c(C)noc2C)C[C@@H]2CC[C@H]1N2C(=O)NCc1ccc2c(c1)OCO2  -2.32%
8. c1ccc2sc(C3CCCNC3)nc2c1 (stereo not given)  -2.28%
9. O=C1NC(=O)C(CCOc2ccccc2)(CCc2ccccc2)C(=O)N1  -1.87%
10. C[C@]12CCC3C(CC[C@H]4C[C@@H](O)CC[C@]34C)C1CC[C@@H]2O (stereo not given in full)  -1.31%
11. Cn1c(O)c(C=NCCCC(=O)O)c(=O)n(C)c1=O  -1.29%
12. COc1cc2nc(N3CCN(C(=O)[C@@H]4CCCO4)CC3)nc(N)c2cc1OC  -0.16%
13. CCOC(=O)C1(Cc2ccc(Cl)cc2)CCN(C(C)CCn2cccn2)CC1 (stereo not given)  0.28%
14. CCCCC(=O)N/N=C/c1c(O)n(CC)c(=S)n(CC)c1=O  0.54%
15. c1cc2c(cc1C1OCC3C(c4ccc5c(c4)OCO5)OCC13)OCO2 (stereo not given)  1.03%
16. CCOC(=O)C1(c2ccccc2)CCN(CC(O)c2ccc(NC(C)=O)cc2)CC1 (stereo not given)  3.27%
